# Screens as filed in PubChem.
# PostGolgi yeast – growth inhibition of a yeast mutant, post-Golgi transport screen; 0.9% of 98,000 active; inhibition, % at 10 µM; post-Golgi transport phenotypic cell assay;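 further: yeast cells grown in 1536-well plates; yeast grown about 18 h at 30C before absorbance read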
# CYP2C19 act – cytochrome P450 2C19 (human) activation; P33261; recombinant CYP2C19, luciferin-H EGE luminescence; hits give high values; 0 = fully inhibited enzyme, 1 = untreated enzyme; activation factor at 5 µM; 96,000 tested, under 10 active;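 active means activation factor of at least 2 at 5 µM in the primary screen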;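 further: 0 = wells with 2.5 mM tranylcypromine and 1 = vehicle-only wells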
# Target sequence (P33261 whole entry, looked up): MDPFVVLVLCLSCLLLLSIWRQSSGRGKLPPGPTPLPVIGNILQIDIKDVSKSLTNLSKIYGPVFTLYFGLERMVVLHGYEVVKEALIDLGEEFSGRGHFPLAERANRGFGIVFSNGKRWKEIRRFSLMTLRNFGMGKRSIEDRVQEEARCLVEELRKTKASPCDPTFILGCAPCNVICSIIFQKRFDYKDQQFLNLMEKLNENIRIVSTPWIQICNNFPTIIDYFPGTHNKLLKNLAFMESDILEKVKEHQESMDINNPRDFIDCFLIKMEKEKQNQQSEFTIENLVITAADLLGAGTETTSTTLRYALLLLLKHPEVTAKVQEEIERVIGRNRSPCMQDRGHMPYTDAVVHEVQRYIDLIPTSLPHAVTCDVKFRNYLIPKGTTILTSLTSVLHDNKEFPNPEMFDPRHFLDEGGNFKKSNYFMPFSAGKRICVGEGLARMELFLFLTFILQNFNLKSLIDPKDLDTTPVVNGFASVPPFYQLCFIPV
# CYP2C9 inhib – inhibitors of human CYP2C9; P11712; CYP2C9 Supersomes, luciferin-H conversion, luminescence; inhibition, % at 5 µM; 20% of 96,000 active; AID 777;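 active means blocking of liver enzyme CYP2C9 beyond about 50% at 5 µM, limit read from the data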
# CYP2C9 act – activators of human CYP2C9 | P11712 | recombinant CYP2C9, luciferin-H conversion, luminescence; hits give high values; factor 1 = untreated enzyme, 0 = blocked | activation factor at 5 µM | 1.4% of 96,000 active | AID 1024;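 active means activation factor of 2 or more for CYP2C9 at a 5 µM dose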;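 further: 0 = sulfaphenazole-blocked wells and 1 = vehicle-only wells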
# CYP2C19 inhib – human CYP2C19 inhibition; P33261; CYP2C19 Supersomes, luciferin-H EGE luminescence, 30 min; inhibition, % at 5 µM; 21% of 96,000 active; AID 778;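 active means CYP2C19 inhibition above a set limit at 5 µM in the primary screen, cut at about 50% in these data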;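 further: plate controls were negative control wells for no effect and 2.5 mM tranylcypromine positive control for full effect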
# PostGolgi ctrl – yeast control strain growth, post-Golgi counter-screen; efflux-deficient yeast background strain, growth absorbance A615, 16 h; inhibition, % at 10 µM; 5% of 98,000 active
# Active calls of the source: *; . = no result given. An excerpt weighted towards active compounds, which were near 32% of everything screened. Unless noted, no stated cut-off is given here; in the data, active means inhibition above about 30%; inactive means the rest.
SMILES,PostGolgi yeast,CYP2C19 act,CYP2C9 inhib,CYP2C9 act,CYP2C19 inhib,PostGolgi ctrl
CC(C)NC(=S)NN(c1ccccc1)c1ccccc1,0,0.4,51*,0.5,62*,3
O=C(COc1ccc2ccccc2c1)NCCn1ccc2ccccc21,-22,0.6,48,0.5,44,48*
CC1(C)CC(=O)C(C=NCCN2CCOCC2)=C(O)C1,9,0.8,-3,1,24,14
CCN(C(=O)c1cn(CC)c(=O)c2cc(OC)c(OC)cc12)c1ccccc1C,0,0.9,12,0.9,10,16
COCCn1c(SCC(=O)NC(=O)NC(C)C)nc2ccccc21,8,0.5,30,0.7,46,17
O=C(Nc1ccon1)c1cccc(S(=O)(=O)N2CCCCCC2)c1,-7,0.1,65*,0.4,93*,6
COc1cc(NC(=O)CN2CC(c3ccccc3)CC2=O)cc(OC)c1 (stereo unspecified),2,.,.,.,.,5
Cc1cccc(C)c1NC(=O)C(NC=O)c1ccc(Cl)cc1 (stereo unspecified),4,0.4,-5,1.1,58*,1
C=CCNC(=O)C1CC(=O)N(c2ccc(C)cc2)C1 (stereo unspecified),0,0.7,-2,1,33,26
Cc1csc(SCC(=O)Nc2ccc(S(=O)(=O)N3CCCC3)cc2)n1,4,0.4,94*,0.1,65*,22
Cc1cccc(NC(=O)CSc2nnc(-c3ccc(S(=O)(=O)N4CCCC4)cc3)o2)c1,-6,0.8,66*,0.3,17,2
CCCCCOC(=O)Cn1c(SCC(=O)Nc2ccccc2)nc2c1c(=O)[nH]c(=O)n2C,-9,0.8,22,0.8,24,7
O=C(OCc1ccccc1)N1CCOCCOCCN(C(=O)OCc2ccccc2)CCOCCOCC1,1,0.7,84*,0.2,27,6
Cc1ccc(-c2noc(CCCc3ccccc3)n2)cc1,-11,1,-8,1.1,-5,-7
Cc1ccc(Cn2c(=O)c3c(nc4n3CCCN4Cc3ccccc3)n(C)c2=O)cc1,6,0.8,1,1,20,39*
COC(=O)c1ccc(C(=O)OC)c(NS(=O)(=O)c2ccc(NC(C)=O)cc2)c1,3,0.4,90*,0.1,62*,6
CCOC(=O)c1oc2ccc(S(=O)(=O)n3nc(-c4ccc(C)cc4)cc3N)cc2c1C,10,0.5,96*,0,48,32*
Cc1cc(CN2CCOCC2)c(O)c(C2(C)CCCCC2)c1,2,0.6,44,0.6,42,15
CCCOc1ccc(S(=O)(=O)NCCN2CCOCC2)c2ccccc12,4,0,44,0.6,99*,5
CCn1c(COc2ccccc2C(N)=O)nc2ccccc21,3,.,.,.,.,4
CC(=O)CCc1c(C)c2cc(C)ccc2[nH]c1=O,-14,0.9,-27,1.3,10,26
CCCCOCCCn1c(-c2ccco2)nc2nc3ccccc3nc21,11,0.5,52*,0.5,50,17
c1ccc(Nc2nc(-c3cccnc3)cs2)nc1,-1,0.9,-5,1.1,11,4
Cn1cccc1C(=O)NC(=O)CSc1nc2ccccc2s1,-2,1,-55,1.5,4,8
O=C1CC(c2ccc(S(=O)(=O)NCc3ccncc3)cc2)CN1 (stereo unspecified),-6,0.1,54*,0.5,85*,18
SMILES,PostGolgi yeast,CYP2C19 act,CYP2C9 inhib,CYP2C9 act,CYP2C19 inhib,PostGolgi ctrl
O=C(COC(=O)Cn1c(C(F)(F)F)nc2ccccc21)Nc1ccc2c(c1)OCCO2,-6,1,18,0.8,-4,1
CCOC(=O)N1CCN(C(=O)c2ccccc2NC(=O)c2ccc(OC)cc2)CC1,0,1,-1,1,2,1
O=C(NCc1ccco1)c1cnc2n(c1=O)CCS2,.,0.9,7,0.9,7,.
COc1cc(C)nc(N2CCCC(C(=O)Nc3cccc(Cl)c3Cl)C2)n1 (stereo unspecified),-3,0.8,32,0.7,15,-3
COc1ccccc1CNC(=O)CCNS(=O)(=O)c1cccc2nsnc12,-4,0.2,-129,2.3*,80*,5
CC1(C)NC(=O)N(CCOc2ccc3c(c2)CCC3)C1=O,21,0.3,21,0.8,72*,14
CCOC(=O)C1CCCN(C(=O)c2cnn3c(C(F)(F)F)cc(-c4ccccc4)nc23)C1 (stereo unspecified),4,0.8,46,0.5,21,7
CC(C)C(c1nnnn1Cc1ccc(F)cc1)N1CCN(C(=O)c2ccco2)CC1 (stereo unspecified),9,0.5,62*,0.4,50*,15
CC(CCc1ccccc1)NC(=O)C1CCN(S(=O)(=O)N2CCCCC2)CC1 (stereo unspecified),13,0.9,23,0.8,11,-2
CCc1ccc(N(CC(=O)Nc2nc3ccc(C)cc3s2)S(=O)(=O)c2c(C)noc2C)cc1,2,0.4,93*,0.1,58*,32*
CCCc1nnc(SCc2ccc(OC)cc2)n1N,-8,0.5,14,0.9,51*,5
OC1CCCCC1Sc1nc2ccccc2s1 (stereo unspecified),2,0.3,40,0.6,66*,12
N#Cc1c(N)n(CCNC(=O)c2ccc(Cl)cc2)c2nc3ccccc3nc12,2,0.9,-4,1,10,-6
Cc1ccnc2c(N3C(=O)C4C5C=CC(C5)C4C3=O)cccc12 (stereo unspecified),0,1.2,-23,1.2,-16,12
O=C(NCc1ccncc1)C(F)(F)C(F)(F)C(=O)NCc1ccncc1,-4,0.5,93*,0.1,46,-1
CCOc1ccc(S(=O)(=O)N2CCN(c3ccccc3)CC2)c2cccnc12,2,0.6,59*,0.4,36,7
Cc1cccc(-c2cc3nc4c(c(N5CCCC(O)C5)n3n2)CCC4)c1 (stereo unspecified),-1,0.1,98*,0,87*,79*
CCN(C(=O)Cc1ccc(Br)cc1)C1CCCCC1,16,0.8,37,0.6,22,15
CCCCOc1ccc(-c2nnc(-c3ccncc3)o2)cc1,-13,0,54*,0.5,96*,2
CN1CCn2c1nc(N1CCCCC1)nc2=O,-5,1.1,9,0.9,-15,10
C#CCSc1nnc(-c2sc(-c3ccccc3)nc2C)n1C,9,0.1,41,0.6,87*,9
